Our source for the AC50 and outcome values is PubChem BioAssay (EPA / NIEHS).

Molecules are shown by their SMILES. Results filed as inconclusive are left out. Activity calls are given as the source filed them. How the source made its calls: active means hit-call score of the fitted dose curve at least 0.9, where 1 is the maximum; inconclusive means response in the unintended direction; inactive means score below 0.9.

The target of one test is PGR (gene 5241) (UniProt P06401). Put plainly: TOX21_PR_BLA_Followup_Antagonist_ratio: Tox21 HEK293 Progesterone Receptor (PR) Antagonism Beta-lactamase Follow-Up Assay, Ratio (AID 2283934). In outline: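 Antagonist mode used 1 nM R5020 (final) as agonist on a beta-lactamase reporter line in HEK293T cells. Activity was taken from the substrate cleavage ratio after 16 hr exposure.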
Chain of PGR (gene 5241) (P06401 whole entry, looked up): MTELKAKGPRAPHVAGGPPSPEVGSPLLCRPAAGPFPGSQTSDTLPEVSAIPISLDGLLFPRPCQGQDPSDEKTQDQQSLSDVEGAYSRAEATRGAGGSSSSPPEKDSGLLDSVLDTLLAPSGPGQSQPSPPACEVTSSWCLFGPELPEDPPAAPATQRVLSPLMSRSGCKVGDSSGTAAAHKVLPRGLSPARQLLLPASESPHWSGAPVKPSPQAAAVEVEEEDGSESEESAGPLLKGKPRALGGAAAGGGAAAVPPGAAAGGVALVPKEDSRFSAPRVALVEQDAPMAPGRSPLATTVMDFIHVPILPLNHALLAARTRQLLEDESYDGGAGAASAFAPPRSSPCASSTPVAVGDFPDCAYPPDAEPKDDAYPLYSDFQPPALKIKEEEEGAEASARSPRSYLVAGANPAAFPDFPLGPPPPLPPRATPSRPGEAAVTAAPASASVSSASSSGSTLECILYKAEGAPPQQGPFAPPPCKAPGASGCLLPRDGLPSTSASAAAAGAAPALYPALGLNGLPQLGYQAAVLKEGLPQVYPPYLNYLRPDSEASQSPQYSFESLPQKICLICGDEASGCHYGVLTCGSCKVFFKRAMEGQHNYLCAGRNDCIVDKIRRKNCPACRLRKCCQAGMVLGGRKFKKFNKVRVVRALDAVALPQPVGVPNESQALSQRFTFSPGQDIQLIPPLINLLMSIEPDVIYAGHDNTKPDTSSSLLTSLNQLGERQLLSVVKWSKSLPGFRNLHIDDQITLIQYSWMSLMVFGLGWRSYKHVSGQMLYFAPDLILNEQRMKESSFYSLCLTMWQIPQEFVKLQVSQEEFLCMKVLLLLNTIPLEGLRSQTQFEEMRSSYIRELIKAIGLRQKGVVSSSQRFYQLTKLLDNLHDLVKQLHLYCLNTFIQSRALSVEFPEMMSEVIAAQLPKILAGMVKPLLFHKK
By AC50 is commonly meant the midpoint of the concentration-response curve, whichever way the signal moves. Regarding `CCc1c(C(=O)NN2CCCCC2)nn(-c2ccc(Cl)cc2Cl)c1-c1ccc(Br)cc1`, the AC50 was 25.5 µM (active).

With `C[C@]12C=CC(=O)C=C1CC[C@@H]1[C@@H]2C(=O)C[C@@]2(C)[C@H]1CC[C@]2(O)C(=O)CO`, the outcome was inactive.

As for `CCOc1ccc2c(c1)C(C)=CC(C)(C)N2`, the outcome was inactive.

`Oc1ccc2ccccc2c1N=Nc1ccccc1`: the result was inactive.

`O=c1c(O)c(-c2ccc(O)c(O)c2)oc2cc(O)cc(O)c12`: the result was inactive.

Regarding `Oc1ccc2c(c1)OC[C@@H](N1CCC(O)(c3ccc(F)cc3)CC1)[C@H]2O`, the outcome was inactive.

System in a further test: not listed separately
Put plainly: TOX21_PR_BLA_Followup_Agonist_viability: Viability Assessment in the Tox21 HEK293 Progesterone Receptor (PR) Agonism Beta-lactamase Follow-Up Assay (AID 2283935).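 Further: cells exposed to compound for 16 hr at 37 °C; signal loss means lower viability so actives are cytotoxic.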 An outline of the steps: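 Multiplexed viability counter-screen: ATP-coupled luciferase signal measured after 30 min at room temperature, following 16 hr compound treatment of PR-UAS-bla HEK293T cells grown in charcoal-stripped serum.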
In the case of `CCc1c(C(=O)NN2CCCCC2)nn(-c2ccc(Cl)cc2Cl)c1-c1ccc(Br)cc1`, the molecule was classed as inactive.

Consider `C[C@]12C=CC(=O)C=C1CC[C@@H]1[C@@H]2C(=O)C[C@@]2(C)[C@H]1CC[C@]2(O)C(=O)CO`, for which the molecule was called inactive.

Turning to `CCOc1ccc2c(c1)C(C)=CC(C)(C)N2`, the molecule was classed as inactive.

For the molecule `Oc1ccc2ccccc2c1N=Nc1ccccc1`, the molecule was classed as inactive.

Turning to `Oc1ccc2c(c1)OC[C@@H](N1CCC(O)(c3ccc(F)cc3)CC1)[C@H]2O`, the outcome was inactive.

System in a further test: not listed separately
In words: TOX21_PR_BLA_Followup_Antagonist_viability: Viability Assessment in the Tox21 HEK293 Progesterone Receptor (PR) Antagonism Beta-lactamase Follow-Up Assay (AID 2283936).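 Further: hits lower the luminescence signal meaning cytotoxicity.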 In outline: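 PR-UAS-bla HEK293T cells (3,000/well, 2% charcoal-stripped FBS) given compound plus R5020 agonist, 16 h at 37C. CellTiter-Glo added after bla read, 30 min at room temperature; luminescence loss indicates cytotoxicity.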
Turning to `CCc1c(C(=O)NN2CCCCC2)nn(-c2ccc(Cl)cc2Cl)c1-c1ccc(Br)cc1`, the call was inactive.

For the molecule `CCOc1ccc2c(c1)C(C)=CC(C)(C)N2`, the result was inactive.

As for `Oc1ccc2ccccc2c1N=Nc1ccccc1`, the call was inactive.

Regarding `Oc1ccc2c(c1)OC[C@@H](N1CCC(O)(c3ccc(F)cc3)CC1)[C@H]2O`, the molecule was classed as inactive.

The next test has as its target PGR (gene 5241) (UniProt P06401). Put plainly: TOX21_PR_LUC_Followup_Antagonist: Tox21 HEK293 Progesterone Receptor (PR) Antagonism Luciferase Follow-Up Assay (AID 2283938).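 Further: curve fitted upward as signal gain over DMSO baseline despite antagonist label.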 An outline of the steps: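 HEK293-PR-A-luc cells, 3,000/well, preincubated 5 h at 37C before compound addition in DMSO; 16 h compound exposure at 37C. ONE-Glo luciferase luminescence read after 30 min at room temperature, fitted relative to DMSO baseline.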
For the molecule `CCc1c(C(=O)NN2CCCCC2)nn(-c2ccc(Cl)cc2Cl)c1-c1ccc(Br)cc1`, the molecule was called inactive.

On to `C[C@]12C=CC(=O)C=C1CC[C@@H]1[C@@H]2C(=O)C[C@@]2(C)[C@H]1CC[C@]2(O)C(=O)CO`, for which the molecule was called inactive.

Consider `CCOc1ccc2c(c1)C(C)=CC(C)(C)N2`, for which the outcome was inactive.

Regarding `O=c1c(O)c(-c2ccc(O)c(O)c2)oc2cc(O)cc(O)c12`, the result was inactive.

As for `Oc1ccc2c(c1)OC[C@@H](N1CCC(O)(c3ccc(F)cc3)CC1)[C@H]2O`, the molecule was called inactive.
